Whole data set: some 59,000 sequences, median the read-out near -0.00055, cut for the lowest 2% near -2. The full list was thinned out, with the lowest values kept by preference.

The assay can be described thus: Identification of proteins required for the processing of the EWS-FLI1 nascent transcript.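 Also: robust z of luciferase light less the median z of siRNAs with the same seed.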 To be noted: TC32 Ewing sarcoma NR0B1-luc vs CMV-luc (EWS-FLI1 target promoter against control promoter), 48 h; screened at 20 nM (by protocol). The procedure, abridged:
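Genome-wide siRNA screen (Ambion v4.1, three siRNAs per gene, 20 nM final, RNAiMax) in Ewing sarcoma TC32 cells carrying NR0B1-promoter or CMV-promoter luciferase; OneGlo luciferase read 48 h post-transfection. Data normalized, z-score-MAD transformed and seed-adjusted.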
In turn, AUCGGUAGCAGUGAACAUG against LPP displayed a seed-corrected z-score of -0.942.
In turn, UGAUCUACUAUGGUCCCUC against CPSF6 registered a seed-corrected z-score of 0.287.
Consider UUCAUAUACAGCACAAUAC against CD58, for which the seed-corrected z-score was 1.5.
In turn, UUGGGCAUAUGUUUGCUGC against TACO1 gave a seed-corrected z-score of 0.306.
Take AUCUGCUUAAUCUUUACAC against OR51F2: the seed-corrected z-score was -2.93.
Take ACUGUUGUCACUGCGGUGG against GPR20: the seed-corrected z-score is -0.419.
In the case of AUUCAUAUAGUUUUUCUCC against ZNF585B, the seed-corrected z-score is 0.297.
With UAAGCAUAUAUUCCCGUAC against CDC7, the seed-corrected z-score is 0.52.
Sequence UUCGAUAUACCAGAACCGC against LPGAT1 had a seed-corrected z-score of -1.1.
Next, UGGGUUCUCAGGAACGGGU against PNKD: 1.76; UUACUGGAGACCAAUCUUC against FDFT1: -1.01; UCCUGGUUAAAUAGGAAGG against BLID: -0.822.
For UCUUCGAGUGAGUCAAUGC against C10orf12, the seed-corrected z-score is -0.0711.
Take UCAGAUUUCAGACCGCCCA against LINC00668: the seed-corrected z-score was 0.167.
ACAGGGACUUGAACUGGGC against IFNL3 gave a seed-corrected z-score of -2.31.
UUUUAGUCUACGAAGAUCC against ANKIB1 had a seed-corrected z-score of -0.435.
On to AUGUUUCCCAUAACAGUGG against OR4D2, for which the seed-corrected z-score was -3.19.
Take AAUGUUGUUCUGUUUGUCC against FAM122C: the seed-corrected z-score was -1.09.
UCUGUAUCAAUGAUUAAAC against ICE2: the seed-corrected z-score came to 0.6.
On to UACCUCAUAGGAUAACACC against MPP4, for which the seed-corrected z-score was 0.19.
Next, AUACCUGCAGUGAACAUUU against ECH1: -3.28; UAACGAAUAAUCAUCUUCC against ICE1: 0.115.
UUCAUACUCAGGCAUAUCC against SEC23A registered a seed-corrected z-score of -0.651.
Consider UAGAUAAUCUUGAACCUUC against UGP2, for which the seed-corrected z-score was 0.118.
UUUGUUGGGUCUAAGAUUG against RAB23 yielded a seed-corrected z-score of -0.849.
The value for UAGGAAAUCAUCUCCCUCC against TMEM169 was -3.9; that for UCAAUGCAAAGGAACACUC against ARFGAP3 was -0.0755.
Next, UCCAAAUUUGAGUACAUCC against SNIP1: 0.505; UUCUUUAGCAACAUCACAG against CBR4: 0.335; UACGUUUCUGAAGAAGGUG against FAM231D: 1.63.
The sequence CAAUACUCCAGCAUCAGGC against OPA3 registered a seed-corrected z-score of -2.35.
Regarding UUCUCGAUUAAGAAGUUUC against C18orf21, the seed-corrected z-score was found to be 0.33.
UUAGCUCCAAGUCUUGCAG against HDLBP: the seed-corrected z-score is 0.263.
Next, UUGAGUAAGAGAUGGACCC against ZNF184: -0.444.
In turn, UCCGGAAGUACUGUCGAAG against PPP2R1A had a seed-corrected z-score of -0.186.
In turn, UUUCCAAUAUUUGAAGGUG against IFNK had a seed-corrected z-score of -0.532.
As to AAAGGAUCUCUCUGUAUUU against SNTN, the seed-corrected z-score was 1.99.
As for AUAGUUAUCCUUUAAUAAC against SLC2A3, the seed-corrected z-score was -2.2.
As to UUGAACUCAGCGAUCAUCU against TNNC2, the seed-corrected z-score is -0.279.
On to UUAAUUACUCUCUUCAAUG against UGT2B7, for which the seed-corrected z-score was -0.533.
The value for UCCGCGUAUAAAUAGGUGC against RSPH1 was -0.487; that for UAAUGUCUAAGGAAGAUUU against ZBTB8A was 0.693; that for UAAUCUCCUUCUUUAGGUC against CNOT3 was 1.42.
In the case of UCCAGGUUUAUAUAGGUUG against MT1X, the seed-corrected z-score is -7.89.
UGAGGUUAAAGUGAGUAGC against VIT gave a seed-corrected z-score of -0.117.
The value for UGCUCUCUCAGAAUCUCGC against SPA17 was -0.647; that for UAUUUAUUGCGAGAAUCAG against CLCN4 was -3.96.
As for UUGUAUCCAAAGAUGAUUC against PLXDC2, the seed-corrected z-score is -0.0677.
As to UCAGGGUGCAGCAUGAAUC against LOC338667, the seed-corrected z-score is 0.765.
As for UCAUGGGUCACGUCAGCUG against SLC2A1, the seed-corrected z-score is -0.895.
Sequence UGAUGCACGAGAAGAAGCC against KCNK3 displayed a seed-corrected z-score of -13.5.
The value for AGUGAAUCGAGAGCAAUGG against ELP5 was 0.672.
On to UGCAUUCCCACCAAUGUUG against EIF2B2, for which the seed-corrected z-score turned out to be -0.2.
Next, UAAUAGACCACGGAGUCUU against TMEM130: -3.42; UGAGCACAGAAAGUGGACC against SNRPD2P1: -0.553.
UCAGAGCGAUUUUCAGUAC against KCTD21 registered a seed-corrected z-score of 0.306.
The value for UAAUCAUCCCGACCAACGC against P2RY10 was -0.625; that for AAGAGUAAUAGGCAAUUUC against SLC19A2 was -0.574.
In turn, AUUGAUGUAUGACUCUUCC against DDX55 gave a seed-corrected z-score of -0.91.
Next, AAACUUCUUGGGUUUCUAC against ZBTB8OSP1: 0.246; AGAUUGGUCAAAGCCUUUC against ZNF319: -2.3; UUGUAUGAUUUUGCAAUUG against LINC01014: -0.168.
The value for UUCUUAACAUAGGGCAUGG against RRM2B was -0.284; that for ACUGUUAUUCUUACGCUGG against CUL3 was -0.643; that for AUGGUGACAAUUGAACUCC against IGF1R was -1.36.
The value for AUAGGUGUUGAUACGAGCC against SATB1 was -0.199; that for AAAUCGAUGAGAAACCUGC against KAT6A was 0.325.

(Values after PubChem BioAssay AID1159506 (National Center for Advancing Translational Sciences (NCATS), 2015).)
